SMILES strings stand for the structures. Unmarked numbers belong to inactive results. Results filed as inconclusive are left out. Active and inactive are the calls of the source. Unless noted, calls come from the whole dose curve; as a rule, active = well fitted curve in the direction sought with a large enough effect in the repeat runs; inconclusive = weak or mixed curves; inactive = no such curve, though single readings can be large; an effect the other way counts as inactive or inconclusive.

Here are results for seven compounds from PubChem BioAssay (Tox21).

Assay [1] is described as follows: qHTS assay to identify small molecule agonists of the hypoxia (HIF-1) signaling pathway - cell viability counter screen (AID 1224844; calls by dose curve; note: nearly all actives have a fitted effect of over 50% in size). The gist of the method:
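In this counter screen, HRE-bla ME-180 cell viability after 17 hrs of compound exposure at 37C was read by CellTiter-Glo luminescence, multiplexed with the beta-lactamase reporter measurement.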

Assay [2] in a line: qHTS assay to identify small molecule agonists of H2AX (AID 1224845; active = well fitted activation curve with a large enough effect in the signal ratio in the repeat runs, not every such curve was filed as active; the % refers to the signal ratio). The gist of the method:
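Phospho-H2AX Ser139 measured by HTRF (ex 320 nm; em 665 and 620 nm) after 24 hr antibody incubation. Compounds, 15 concentrations, 0.76% DMSO, were applied to CHO-K1 cells for 3hr at 37C before lysis.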
For orientation: qHTS replaces the single test concentration by a dilution series.

Assay [3] can be described thus: qHTS assay to identify small molecule agonists of the hypoxia (HIF-1) signaling pathway (AID 1224846; active = well fitted activation curve with a large enough effect in the signal ratio in the repeat runs, not every such curve was filed as active; the % refers to the signal ratio). The gist of the method:
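ME-180 HRE-bla reporter cells; compounds in DMSO, 17 h at 37C; read-out beta-lactamase via CCF4-AM FRET.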

Assay [4] can be described thus: qHTS assay to identify small molecule agonists of H2AX - cell viability counter screen (AID 1224847; calls by dose curve; note: top concentration of the series differs between compounds; nearly all actives have a fitted effect of over 30% in size). The procedure, abridged:
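Wild-type CHO-K1 cells (10% FBS medium) were plated overnight at 37C, exposed to compounds at 15 concentrations for 3 hr at 37C (0.76% DMSO final), and viability was read as CellTiter-Glo luminescence after 30 min at room temperature.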

The nature of assay [5]: qHTS RealTime-Glo MT Cell Viability Assay in HepG2 cells - 24 hour (AID 1224867). Note: nearly all actives have a fitted effect of over 50% in size. The gist of the method: (§1)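 Cell number in HepG2 cultures estimated from NanoLuc luminescence generated by metabolic reduction of a prosubstrate by living cells. The homogeneous, nonlytic format allowed repeated reads at 0, 8, 16, 24, 32 and 40 h of compound exposure.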
A short description of assay [6]: qHTS RealTime-Glo MT Cell Viability Assay in HEK293 cells - 32 hour (AID 1224868). Note: top concentration of the series differs between compounds; nearly all actives have a fitted effect of over 50% in size. The gist of the method: (§2)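 Homogeneous bioluminescent viability format in HEK293 cells (600 cells/well). Following 5 h at 37 C/5% CO2, 23 nL compound was pintooled; the signal was measured repeatedly during 40 h incubation.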
Assay [7] can be described thus: A CellTox Green Cytotoxicity Assay to monitor cytotoxicity in HEK293 cells - 0 hour (AID 1224869). Note: nearly all actives have a fitted effect of over 50% in size. The procedure, abridged:
(§3)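 Real-time, in one plate: 600 HEK293 cells/well with dead-cell DNA dye, pinned compound after 5 h, 37 C incubation over 40 h; viable cells give no appreciable fluorescence.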

Assay [8] is described as follows: qHTS RealTime-Glo MT Cell Viability Assay in HepG2 cells - 40 hour (AID 1224870). Note: nearly all actives have a fitted effect of over 50% in size. The procedure, abridged: (§4)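 Real-time viability: cells seeded at 600 per well together with NanoLuc and cell-permeant prosubstrate, compounds added after 5 h incubation. Luminescence tracked at 0, 8, 16, 24, 32 and 40 h of exposure.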
A short description of assay [9]: A CellTox Green Cytotoxicity Assay to monitor cytotoxicity in HEK293 cells - 40 hour (AID 1224871). Note: nearly all actives have a fitted effect of over 45% in size. The procedure, abridged:
as §3

Assay [10] in a line: qHTS RealTime-Glo MT Cell Viability Assay in HEK293 cells - 16 hour (AID 1224872). The procedure, abridged:
as §2

A short description of assay [11]: qHTS RealTime-Glo MT Cell Viability Assay in HepG2 cells - 8 hour (AID 1224873). Note: nearly all actives have a fitted effect of over 55% in size. The procedure, abridged:
as §4

Assay [12] can be described thus: qHTS RealTime-Glo MT Cell Viability Assay in HEK293 cells - 40 hour (AID 1224874). Note: nearly all actives have a fitted effect of over 50% in size. The settings on record: RealTime-Glo luminescence; max response: hits give low values. The gist of the method: (§5)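 Kinetic, non-lysing viability readout. Seed HEK293 (600/well) with reagent, incubate 5 h at 37 C/5% CO2, pin 23 nL compound in DMSO, incubate at 37 C, read luminescence at 0, 8, 16, 24, 32, 40 h.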

Assay [13] can be described thus: A CellTox Green Cytotoxicity Assay to monitor cytotoxicity in HEK293 cells - 24 hour (AID 1224875). Note: nearly all actives have a fitted effect of over 45% in size. The gist of the method:
as §3

Assay [14] is described as follows: A CellTox Green Cytotoxicity Assay to monitor cytotoxicity in HepG2 cells - 16 hour (AID 1224876). Note: nearly all actives have a fitted effect of over 45% in size. The gist of the method: (§6)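 Cytotoxicity was tracked as dead-cell DNA fluorescence in HepG2 cells treated with test compounds at 37 C; each time-point value comes from one kinetic series spanning 0, 8, 16, 24, 32 and 40 h.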
Assay [15] is described as follows: qHTS RealTime-Glo MT Cell Viability Assay in HepG2 cells - 32 hour (AID 1224877). Note: nearly all actives have a fitted effect of over 55% in size. The gist of the method: as §1
Assay [16] can be described thus: A CellTox Green Cytotoxicity Assay to monitor cytotoxicity in HepG2 cells - 24 hour (AID 1224878). Note: nearly all actives have a fitted effect of over 45% in size. The gist of the method:
as §6

The nature of assay [17]: A CellTox Green Cytotoxicity Assay to monitor cytotoxicity in HepG2 cells - 40 hour (AID 1224879). Note: nearly all actives have a fitted effect of over 40% in size. The gist of the method:
as §6

Assay [18] in a line: qHTS RealTime-Glo MT Cell Viability Assay in HEK293 cells - 0 hour (AID 1224880). The gist of the method: as §5
The nature of assay [19]: qHTS assay to identify small molecule antagonists of the estrogen related receptor (ERR) signaling pathway from Tox21 library (AID 1224848). Note: nearly all actives have a fitted effect of over 50% in size. Note: potency is the fitted concentration of half-maximal effect. The gist of the method: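 ERR cell line, 2,000 cells/well. 6 h settle, then compound (DMSO) added; 18 h at 37 C; ONE-Glo luminescence after 30 min RT.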
A short description of assay [20]: qHTS assay to identify small molecule agonists of the estrogen related receptor (ERR) signaling pathway from Tox21 library (AID 1224849; calls by dose curve; note: nearly all actives have a fitted effect of over 15% in size). The settings on record: ERR reporter cell line, ONE-Glo luciferase, 18 h; at 92.4 µM (top of the series) unless noted. The gist of the method: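 Luciferase activity in ERR pathway reporter cells served as the agonist readout; exposure lasted 18 h at 37 C, with ONE-Glo detection after 30 min at room temperature.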
% is set by controls: 0 for no effect and ±100 for the full control effect.

On to `CC(C)CCCCCCOC(=O)c1ccc(C(=O)OCCCCCCC(C)C)c(C(=O)OCCCCCCC(C)C)c1`, for which the Potency result in assay [1], in assay [2], in assay [4], in assay [5], in [6] and in assay [7] was “inactive” throughout. Also, the Potency entry in [8], in assay [9], in [10], in assay [11], in assay [13] and in assay [14] was “inactive” throughout. Besides, the Potency entry in assay [15], in assay [16], in [17] and in [18] was “inactive” throughout. Moreover, the call in [3] was inactive. In addition, the max response in assay [12] was -0.306%.

Consider `CCc1nn(C2CCCCC2)c2cc(C3(C#N)CCC(C(=O)O)CC3)ccc12` (centres undefined), for which the Potency result in assay [1], in assay [2], in assay [4], in assay [5], in [6] and in [7] was “inactive” each time. Also, the Potency result in [8], in assay [9], in assay [10], in assay [11], in assay [13] and in [14] was “inactive” in each case. Moreover, the Potency result in assay [15], in assay [16], in assay [17] and in assay [18] was “inactive” throughout. Besides, the compound was called inactive in [3]. Also, the Potency in assay [19] was 48.6 µM (active). In addition, the activity change, positive = activation in assay [20] is -46.5%. The max response in [12] is 0.457%.

Consider `CCOc1cc(OCC)c(C(=O)CCC(=O)O)cc1OCC`, for which the Potency result in [1], in assay [2], in [4], in assay [5], in assay [6] and in [7] was “inactive” in each case. Further, the Potency result in assay [8], in [9], in [10], in [11], in [13] and in assay [14] was “inactive” in each case. Also, the Potency result in [15], in [16], in assay [17] and in assay [18] was “inactive” each time. The compound was called inactive in assay [3]. In addition, the max response in [12] is 3.3%.

As for `O=CNc1ccccc1`, the Potency entry in assay [1], in assay [2], in assay [4], in [19], in assay [5] and in [6] was “inactive” each time. Besides, the Potency entry in assay [7], in [8], in [9], in [10], in assay [11] and in assay [13] was “inactive” in each case. Further, the Potency result in assay [14], in assay [15], in [16], in assay [17] and in [18] was “inactive” in each case. Also, the call in assay [3] was inactive. In addition, in assay [20], the activity change, positive = activation was -1.57%. For the same compound, the max response in [12] is -8.05%.

As for `CNS(=O)(=O)Cc1ccc2[nH]cc(CCN(C)C)c2c1`, the Potency entry in assay [1], in [2], in assay [4], in assay [5], in assay [6] and in [7] was “inactive” each time. The Potency entry in assay [8], in [9], in [10], in assay [11], in [13] and in [14] was “inactive” each time. Moreover, the Potency result in [15], in assay [16], in [17] and in assay [18] was “inactive” in each case. In addition, the result in assay [3] was inactive. Moreover, in assay [12], the max response was 2.61%.

With `CC(C)(C)c1cc(CCC(=O)OCC(COC(=O)CCc2cc(C(C)(C)C)c(O)c(C(C)(C)C)c2)(COC(=O)CCc2cc(C(C)(C)C)c(O)c(C(C)(C)C)c2)COC(=O)CCc2cc(C(C)(C)C)c(O)c(C(C)(C)C)c2)cc(C(C)(C)C)c1O`, the Potency entry in assay [1], in assay [2], in [4], in assay [5], in assay [6] and in assay [7] was “inactive” in each case. For the same compound, the Potency result in assay [8], in [9], in [10], in [11], in assay [13] and in [14] was “inactive” each time. Moreover, the Potency entry in assay [15], in assay [16], in assay [17] and in assay [18] was “inactive” each time. In addition, the outcome in assay [3] was inactive. The max response in assay [12] is 0.256%.

As for `O=c1c2ccccc2nnn1CCl`, the Potency result in assay [1], in assay [2], in assay [4], in assay [5], in assay [6] and in assay [7] was “inactive” throughout. Further, the Potency result in [8], in assay [9], in assay [10], in assay [11], in [13] and in assay [14] was “inactive” in each case. The Potency entry in [15], in [16] and in [17] was “inactive” in each case. Further, the compound was classed as inactive in assay [3]. Also, the max response in assay [12] is 10.3%.
